What was measured:
Test in all cases: log2 ratio of Biotin-Ahx-Ub-VS probe labelling (compound/DMSO); higher = less target engagement, active = hit call of the paper (q ≤ 0.05, log2 ratio ≤ -1)
Conditions in all cases: treatment time: 3 h
[1] = compound: CCC1N(CCc2sccc12)C(=O)CCl
Method in brief: (§1)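 Compound at 50 or 200 µM, or DMSO, was applied for 3 h in triplicate to HEK293T lysate (495 µg per sample, Tris/CHAPS/IGEPAL buffer with protease inhibitors), after which Biotin-Ahx-Ub-VS was added at 0.5 µM final for 1 h. The labelled DUBs were pulled down with NeutrAvidin, digested with LysC and trypsin, and run by diaPASEF LC-MS/MS. Ratios are averaged base-two logs of compound over DMSO from median-normalised label-free quantities by unpaired t-test, counting only proteins with at least 2 unique peptides.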

[2] = compound: CN1c2ccccc2C(CS1(=O)=O)NC(=O)CCl
Method in brief: as §1

[3] = compound: Cl.ClCC(=O)N1CCc2ncncc2C1
Method in brief: as §1

[4] = compound: Cl.Cn1ncc2C(CCCc12)NC(=O)CCl
Method in brief: as §1

[5] = compound: ClCC(=O)NC1CCOc2ccccc12
Method in brief: as §1

[6] = compound: ClCC(=O)NC1CCCc2ccccc12
Method in brief: (§2)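 Spectronaut label-free, global-median-normalised protein quantities underlie these values, which are average ratios of compound to vehicle from an unpaired t-test. They are reported as log2 and include only proteins identified by two or more unique peptides. Samples of HEK293T lysate (495 µg) were treated in triplicate with a compound concentration series or vehicle for 3 h, then labelled with Biotin-Ahx-Ub-VS at 0.5 µM final for 1 h before NeutrAvidin enrichment, LysC and trypsin digestion, and diaPASEF LC-MS/MS.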

[7] = compound: ClCC(=O)N[C@@H]1CCCc2ccccc12
Method in brief: as §2

[8] = compound: ClCC(=O)N[C@H]1CCCc2ccccc12
Method in brief: as §2

[9] = compound: CCC1N(CCc2cc(OC)c(Cl)cc12)C(=O)CCl
Method in brief: as §1

[10] = compound: CCCC1N(CCc2cc(OC)c(OC)cc12)C(=O)CCl
Method in brief: as §1

Measured: log2 ratio of Biotin-Ahx-Ub-VS probe labelling

ATXN3 (UniProt P54252)
UniProt P54252, sequence (P54252 whole entry): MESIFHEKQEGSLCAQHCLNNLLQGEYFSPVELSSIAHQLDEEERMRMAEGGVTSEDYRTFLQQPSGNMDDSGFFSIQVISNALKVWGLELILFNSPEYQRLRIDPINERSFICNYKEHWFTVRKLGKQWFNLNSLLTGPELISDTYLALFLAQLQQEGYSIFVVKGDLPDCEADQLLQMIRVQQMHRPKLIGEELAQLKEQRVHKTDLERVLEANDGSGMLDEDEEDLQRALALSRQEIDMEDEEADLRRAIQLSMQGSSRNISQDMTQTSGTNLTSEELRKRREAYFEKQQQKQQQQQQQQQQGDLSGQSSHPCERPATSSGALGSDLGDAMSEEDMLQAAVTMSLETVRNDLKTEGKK
inactive: [1]; compound concentration: 50uM -0.116 | [1]; compound concentration: 200uM -0.483 | [2]; compound concentration: 50uM -0.0445 | [2]; compound concentration: 200uM -0.365 | [3]; compound concentration: 50uM -0.35 | [4]; compound concentration: 50uM 0.199 | [4]; compound concentration: 200uM -0.212 | [5]; compound concentration: 50uM 0.00952 | [5]; compound concentration: 200uM -0.0594 | [6]; compound concentration: 0.78uM -0.108 | [6]; compound concentration: 1.56uM -0.213 | [6]; compound concentration: 3.13uM -0.478 | [6]; compound concentration: 6.25uM -0.165 | [6]; compound concentration: 12.5uM -0.236 | [6]; compound concentration: 25uM -0.301 | [6]; compound concentration: 50uM -0.18 | [6]; compound concentration: 100uM -0.156 | [6]; compound concentration: 200uM -0.285 | [7]; compound concentration: 0.78uM -0.286 | [7]; compound concentration: 1.56uM -0.107 | [7]; compound concentration: 3.13uM -0.24 | [7]; compound concentration: 6.25uM -0.0908 | [7]; compound concentration: 12.5uM -0.0507 | [7]; compound concentration: 25uM -0.218 | [7]; compound concentration: 50uM -0.0106 | [7]; compound concentration: 100uM -0.151 | [7]; compound concentration: 200uM -0.0598 | [8]; compound concentration: 0.78uM -0.183 | [8]; compound concentration: 1.56uM -0.0688 | [8]; compound concentration: 3.13uM -0.152 | [8]; compound concentration: 6.25uM -0.297 | [8]; compound concentration: 12.5uM -0.125 | [8]; compound concentration: 25uM -0.266 | [8]; compound concentration: 50uM -0.171 | [8]; compound concentration: 100uM -0.0739 | [8]; compound concentration: 200uM -0.312 | [9]; compound concentration: 50uM -0.248 | [10]; compound concentration: 50uM 0.126 | [10]; compound concentration: 200uM -0.435
active: [3]; compound concentration: 200uM -1.37 | [9]; compound concentration: 200uM -1.54

UCHL3 (UniProt P15374)
UniProt P15374, sequence (P15374 whole entry): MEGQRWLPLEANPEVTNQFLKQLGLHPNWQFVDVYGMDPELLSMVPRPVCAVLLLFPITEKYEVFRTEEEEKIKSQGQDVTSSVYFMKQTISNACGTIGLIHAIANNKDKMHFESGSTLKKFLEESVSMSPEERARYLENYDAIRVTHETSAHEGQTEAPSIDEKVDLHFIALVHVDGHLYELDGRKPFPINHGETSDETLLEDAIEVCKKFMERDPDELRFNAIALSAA
inactive: [1]; compound concentration: 50uM -0.196 | [1]; compound concentration: 200uM -0.314 | [2]; compound concentration: 50uM -0.297 | [2]; compound concentration: 200uM -0.153 | [3]; compound concentration: 50uM -0.183 | [3]; compound concentration: 200uM -0.417 | [4]; compound concentration: 50uM -0.099 | [4]; compound concentration: 200uM 0.0584 | [5]; compound concentration: 50uM -0.019 | [5]; compound concentration: 200uM -0.018 | [6]; compound concentration: 0.78uM -0.0289 | [6]; compound concentration: 1.56uM 0.0129 | [6]; compound concentration: 3.13uM -0.0693 | [6]; compound concentration: 6.25uM 0.048 | [6]; compound concentration: 12.5uM 0.0678 | [6]; compound concentration: 25uM -0.149 | [6]; compound concentration: 50uM 0.0701 | [6]; compound concentration: 100uM 0.149 | [6]; compound concentration: 200uM -0.0196 | [7]; compound concentration: 0.78uM -0.0917 | [7]; compound concentration: 1.56uM -0.101 | [7]; compound concentration: 3.13uM 0.0215 | [7]; compound concentration: 6.25uM 0.0584 | [7]; compound concentration: 12.5uM -0.0931 | [7]; compound concentration: 25uM -0.0862 | [7]; compound concentration: 50uM -0.186 | [7]; compound concentration: 100uM -0.142 | [7]; compound concentration: 200uM -0.0506 | [8]; compound concentration: 0.78uM -0.0451 | [8]; compound concentration: 1.56uM -0.0987 | [8]; compound concentration: 3.13uM 0.048 | [8]; compound concentration: 6.25uM 0.105 | [8]; compound concentration: 12.5uM -0.0766 | [8]; compound concentration: 25uM -0.0628 | [8]; compound concentration: 50uM -0.0352 | [8]; compound concentration: 100uM -0.00864 | [8]; compound concentration: 200uM -0.0634 | [9]; compound concentration: 50uM 0.093 | [9]; compound concentration: 200uM -0.266 | [10]; compound concentration: 50uM -0.509 | [10]; compound concentration: 200uM -0.431

USP8 (UniProt P40818)
UniProt P40818, sequence (P40818 whole entry): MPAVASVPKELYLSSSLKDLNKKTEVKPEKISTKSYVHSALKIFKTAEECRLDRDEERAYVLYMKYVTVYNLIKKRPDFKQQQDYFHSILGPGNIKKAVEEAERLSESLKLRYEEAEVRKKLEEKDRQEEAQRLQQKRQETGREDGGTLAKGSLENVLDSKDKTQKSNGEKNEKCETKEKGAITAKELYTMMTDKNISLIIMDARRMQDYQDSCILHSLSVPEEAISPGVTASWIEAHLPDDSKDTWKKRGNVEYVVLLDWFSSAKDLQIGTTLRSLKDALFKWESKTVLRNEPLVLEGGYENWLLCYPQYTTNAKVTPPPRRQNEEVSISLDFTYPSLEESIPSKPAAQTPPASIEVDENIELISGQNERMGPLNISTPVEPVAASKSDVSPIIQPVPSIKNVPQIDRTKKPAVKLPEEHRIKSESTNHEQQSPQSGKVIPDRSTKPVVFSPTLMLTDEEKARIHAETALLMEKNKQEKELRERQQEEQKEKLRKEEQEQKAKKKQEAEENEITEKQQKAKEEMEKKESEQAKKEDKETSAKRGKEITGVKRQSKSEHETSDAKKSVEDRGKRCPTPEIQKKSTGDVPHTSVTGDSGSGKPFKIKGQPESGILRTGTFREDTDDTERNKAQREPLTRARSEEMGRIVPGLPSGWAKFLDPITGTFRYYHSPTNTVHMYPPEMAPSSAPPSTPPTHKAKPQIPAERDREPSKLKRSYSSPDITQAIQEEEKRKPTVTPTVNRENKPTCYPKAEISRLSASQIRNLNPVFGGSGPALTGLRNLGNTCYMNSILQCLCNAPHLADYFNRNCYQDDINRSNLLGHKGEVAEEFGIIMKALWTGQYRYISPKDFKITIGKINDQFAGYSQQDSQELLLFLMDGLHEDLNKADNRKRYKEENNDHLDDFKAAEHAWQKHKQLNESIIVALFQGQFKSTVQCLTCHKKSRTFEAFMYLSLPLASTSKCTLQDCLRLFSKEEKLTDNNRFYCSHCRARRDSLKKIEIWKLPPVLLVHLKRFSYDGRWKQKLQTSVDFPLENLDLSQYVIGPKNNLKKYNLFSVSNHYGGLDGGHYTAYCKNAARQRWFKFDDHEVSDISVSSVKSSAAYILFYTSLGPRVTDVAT
inactive: [1]; compound concentration: 50uM -0.18 | [1]; compound concentration: 200uM -0.116 | [2]; compound concentration: 50uM -0.21 | [2]; compound concentration: 200uM -0.21 | [3]; compound concentration: 50uM -0.0841 | [3]; compound concentration: 200uM -0.378 | [4]; compound concentration: 50uM -0.0611 | [4]; compound concentration: 200uM 0.0851 | [5]; compound concentration: 50uM -0.212 | [5]; compound concentration: 200uM -0.0542 | [6]; compound concentration: 0.78uM -0.0473 | [6]; compound concentration: 1.56uM 0.0438 | [6]; compound concentration: 3.13uM -0.127 | [6]; compound concentration: 6.25uM -0.0217 | [6]; compound concentration: 12.5uM -0.0947 | [6]; compound concentration: 25uM -0.0983 | [6]; compound concentration: 50uM -0.0766 | [6]; compound concentration: 100uM -0.0121 | [6]; compound concentration: 200uM -0.102 | [7]; compound concentration: 0.78uM -0.0947 | [7]; compound concentration: 1.56uM -0.0445 | [7]; compound concentration: 3.13uM -0.000329 | [7]; compound concentration: 6.25uM -0.0324 | [7]; compound concentration: 12.5uM -0.0744 | [7]; compound concentration: 25uM -0.057 | [7]; compound concentration: 50uM -0.0549 | [7]; compound concentration: 100uM -0.0496 | [7]; compound concentration: 200uM -0.123 | [8]; compound concentration: 0.78uM -0.131 | [8]; compound concentration: 1.56uM -0.0656 | [8]; compound concentration: 3.13uM -0.0464 | [8]; compound concentration: 6.25uM 0.0547 | [8]; compound concentration: 12.5uM 0.00701 | [8]; compound concentration: 25uM -0.0406 | [8]; compound concentration: 50uM 0.000255 | [8]; compound concentration: 100uM -0.0245 | [8]; compound concentration: 200uM -0.143 | [9]; compound concentration: 50uM -0.0467 | [9]; compound concentration: 200uM -0.231 | [10]; compound concentration: 50uM -0.414 | [10]; compound concentration: 200uM -0.636
